The structures appear in SMILES notation. The source made the active and inactive calls. Rule for the calls: active = hit-call score of the fitted dose curve at least 0.9, where 1 is the maximum; inactive = score below 0.9.

The AC50 is the concentration at which the activity in the assay is half-maximal.

The experiment can be described thus: APR_HepG2_MicrotubuleCSK_24hr: Apredica 24-hour HepG2 Assay for Microtubule CSK Stabilty (AID 2282909). The settings on record: HepG2 microtubule cytoskeleton imaging, actives raise or lower the signal. The method, then: APR_HepG2_24hr is a cell-based, multiplexed-readout assay that uses HepG2, a human liver cell line, with measurements taken at 24 hours after chemical dosing in a 384-well plate.APR_HepG2_MicrotubuleCSK_24hr is one of 10 assay component(s) measured or calculated from the APR_HepG2_24hr assay. It is designed to make measurements of protein conformation, a form of conformation reporter, as detected with fluorescence intensity signals by HCS Fluorescent Imaging technology.Data from the assay component APR_HepG2_MicrotubuleCSK_24hr was analyzed into 1 assay endpoint. This assay endpoint, APR_HepG2_MicrotubuleCSK_24hr, was analyzed with bidirectional fitting relative to DMSO as the negative control and baseline of activity. Using a type of conformation reporter, measures of protein for gain or loss-of-signal activity can be used to understand the signaling at the cellular-level. Furthermore, this assay endpoint can be referred to as a primary readout, because this assay has produced multiple assay endpoints where this one serves a signaling function. To generalize the intended target to other relatable targets, this assay endpoint is annotated to the cell morphology intended target family, where the subfamily is cell conformation.
Cells were treated with dimethyl sulfoxide (DMSO) as a solvent control at a final concentration of 0.5% v/v or with compounds in DMSO with a resulting final DMSO concentration of 0.5% v/v. Compound treatment was done at concentrations of 0.39, 0.78, 1.56, 3.12, 6.24, 12.5, 25, 50, 100, and 200 uM in duplicate on each plate. Cells were treated with compounds for 1, 24, or 72 hr. Carbonyl […] m-chloro-phenylhydrazone (CCCP) and taxol were used as positive controls for mitochondrial function and cytoskeletal stability, respectively; DMSO served as the negative control for this experiment. Cells were fixed by the direct addition of 50 uL formaldehyde in Hank's Balanced Salt Solution (HBSS) to a final concentration of 3.7%. After incubation in the fixation medium for 30 min at room temperature (293-298 K), cells were rinsed twice with HBSS and treated with cell permeabilization buffer (16 uL of 0.5% Triton X-100) for 10 min at room temperature (293-298 K) before labeling. For mitochondrial membrane potential and mitochondrial measurements, pre-fixed cells were incubated with 50 uL of MitoTracker Red CMXRos (Invitrogen) at a concentration of 250 nM for 30 min before fixation. In the remaining cases, post-fixed cells were labeled by incubation with a multiplexed mixture of primary antibodies in HBSS for 60 min at room temperature (293-298 K) to detect immunoreactivity of c-Jun (1:500), phospho-histone H3 (1:100), phospho-histone H2A.x (1:200), p53 (1:400), alpha-tubulin (1:200) and Hoechst 33342 (2 ug/mL). Cells were labeled for multiplexed imaging on two separate plates: a) Hoechst 33342, MitoTracker Red, phospho-histone H3, and alpha-tubulin, and b) Hoechst 33342, phospho-histone H2A.x, and c-Jun. A final rinse with HBSS (50 uL) was performed before analysis. The primary and secondary antibodies for the proteins were phospho-histone H3 (rabbit anti-phospho-histone H3 and FITC-donkey anti-rabbit IgG), phospho-histone H2A.x (mouse anti-phospho-histone H2A.x and FITC-donkey anti-mouse IgG), c-Jun (rabbit anti-phospho-c-Jun and Cy3-donkey anti-rabbit IgG), p53 (sheep anti-p53 and Cy5-donkey anti-sheep IgG), alpha-tubulin (mouse anti-alpha-tubulin and Cy5-donkey anti-mouse IgG). These antibodies are available as the CellCiphr HepG2 assay kit (Millipore).Digital images of each well were captured using a Cellomics ArrayScan VTI (Thermo Scientific Cellomics) (0.8 NA objective, 0.63x optical coupler, and XF-93 filter set) at 20x magnification. The images were acquired using the autofocus feature of the ArrayScan instrument, which entails the following steps. First, the camera focuses on channel 1 (Hoechst 33342), where nuclei are identified. Second, a Z offset of 1 um is used for capturing mitochondria (MitoTracker Red). […]
For the compound `CSC(C)(C)C=NO`, the compound was called inactive.

Consider `CCOP(=S)(OCC)SCSCC`, for which the result was inactive. As for `Cc1cccc(N)c1`, the result was inactive.

Consider `CCCCN(CCCC)N=O`, for which the result was inactive. `O=[N+]([O-])c1ccccc1`: the result was inactive. Still for that read-out and setting: with `CCCN(CCC)c1c([N+](=O)[O-])cc(C(C)C)cc1[N+](=O)[O-]` the entry was “inactive”. For the compound `CCCCN(CCCC)SN(C)C(=O)Oc1cccc2c1OC(C)(C)C2`, the call was inactive. As for `CC(Cl)(Cl)C(=O)O`, the compound was classed as inactive. Turning to `Cc1ccc(N)cc1N`, the outcome was inactive. `c1cc2c3c(cccc3c1)CC2`: the compound was classed as inactive. Same read-out and setting: in the case of `c1ccc2c(c1)Nc1ccccc1S2` it was “inactive”; in that of `CC(C)(C)OOC(C)(C)C`, “inactive”; in that of `Nc1ccc(Cl)cc1`, “inactive”. For the compound `CCCCc1ccccc1`, the outcome was inactive. Consider `CCCCCCCc1ccc(O)cc1`, for which the compound was called inactive. Still for that read-out and setting: with `ClC(Cl)(Cl)c1ccccc1` the entry was “inactive”. Same read-out and setting: in the case of `ClC(Cl)c1ccccc1` it was “inactive”; in that of `O=[N+]([O-])c1ccc(Cl)c(Cl)c1`, “inactive”.

For the compound `CCC(C)(C)c1ccc(O)cc1`, the outcome was inactive. As to `OCC1CO1` (stereo not given), the call was inactive. As to `Nc1cc2c3c(c1)C(c1ccccc1)=N[C@@H](NC(=O)c1cccnc1)C(=O)N3CC2`, the outcome was inactive. Take `O=C(O)C1C(C(=O)O)C2(Cl)C(Cl)=C(Cl)C1(Cl)C2(Cl)Cl` (stereo not given): the outcome was inactive. Take `c1nc[nH]n1`: the outcome was inactive. As to `CCOC(=O)c1ccccc1C(=O)OCC`, the compound was called inactive. For `CCOS(=O)(=O)OCC`, the compound was called inactive. Regarding `CCOP(=S)(Oc1ccc([N+](=O)[O-])cc1)c1ccccc1` (stereo not given), the compound was called inactive. On to `O=C(O)C(Cl)Cl`, for which the compound was classed as inactive. With `CC(Cc1ccc(OCC(=O)O)cc1)NCC(O)c1csc(C(F)(F)F)n1` (stereo not given), the compound was called inactive.

Turning to `O=P1(N(CCCl)CCCl)NCCCO1` (stereo not given), the call was inactive.

Regarding `[N-]=[N+]=[N-]`, the compound was classed as inactive.

Consider `O=P(Oc1ccccc1)(Oc1ccccc1)Oc1ccccc1`, for which the concentration at half-maximal activity (AC50) was 83 µM (active). With `CCOc1ccc(C(C)(C)COCc2cccc(Oc3ccccc3)c2)cc1`, the outcome was inactive.

As to `Cc1ccc([N+](=O)[O-])cc1C`, the result was inactive.

Turning to `c1ccc(OP(Oc2ccccc2)Oc2ccccc2)cc1`, the call was inactive. As to `CN(C)C(=O)Cl`, the compound was called inactive. The same measure, in the same setting: in the case of `CCN(CC)c1ccccc1` it was “inactive”. As for `CCNc1nc(Cl)nc(NC(C)(C)C)n1`, the outcome was inactive. As for `COCCOCCO`, the outcome was inactive. Take `CCC1(c2ccccc2)C(=O)N=C(O)NC1=O` (stereo not given): the compound was called inactive. Turning to `ClC1=C(Cl)C2(Cl)C3C(Cl)C(Cl)CC3C1(Cl)C2(Cl)Cl` (stereo not given), the AC50 was 156 µM (active).

The values above are taken from PubChem BioAssay (EPA / NIEHS).
